# Screens deposited in PubChem by Broad Institute.
# Many of the other results were omitted from the sample, so hits are more common in it than they were.
# NSD2 block = inhibitors of human NSD2 methyltransferase; O96028; NSD2-SET H3K36me1 DELFIA fluorescence, biochemical; inhibition, % at 12.5 µM; actives 0.07% (n = 44,000); AID 624260; in the data active = inhibition above about 54%, passing the limit was not always enough;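 also: inhibitors reduce the monomethyl H3K36 fluorescence signal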
# Hits are given with their value; - = inactive.
SMILES,NSD2 block
COc1cc(O[C@@H]2O[C@H](CO)[C@@H](O)[C@H](O)[C@H]2O)cc2occ(-c3ccc(O)cc3)c(=O)c12,-
COc1cc(C[C@H]2CO[C@H](c3ccc(O[C@@H]4O[C@H](CO)[C@@H](O)[C@H](O)[C@H]4O)c(OC)c3)[C@H]2CO)ccc1O,-
C[C@@H]1O[C@@H](Oc2cc(O)c3c(=O)c(O[C@@H]4O[C@@H](C)[C@H](O)[C@@H](O[C@@H]5OC[C@@H](O)[C@H](O)[C@H]5O)[C@H]4O[C@@H]4O[C@H](CO)[C@@H](O)[C@H](O)[C@H]4O)c(-c4ccc(O)c(O)c4)oc3c2)[C@H](O)[C@H](O)[C@H]1O,-
OC[C@H]1O[C@@H](Oc2ccc3c(c2)OC[C@H]2c4cc5c(cc4O[C@@H]32)OCO5)[C@H](O)[C@@H](O)[C@@H]1O,68.4
CCCCN(CC)C(=O)Cn1c(=O)n(Cc2ccccc2Cl)c(=O)c2cc(OC)c(OC)cc21,-
CC(=O)O[C@@H]1CC2C(C)(C)C(=O)C3OC3[C@]2(C)C2CC[C@@]3(C)[C@H](c4ccoc4)OC(=O)C4OC43[C@@]21C (stereo partly specified),-
CCOC(=O)Cn1c(=O)c2cnc3c(c(C)nn3C)c2n1C,-
CCOC(=O)c1cc(-c2ccccc2)n(CCNC(=O)OC(C)(C)C)c1C,-
N#Cc1c[nH]c2ccc(NC(=O)/C=C/c3ccc(OC(F)(F)F)cc3)cc12,-
COc1cc(C2c3c(cc(OC)c(O)c3OC)CC(CO)C2COC2OCC(O)C(O)C2O)cc(OC)c1O (stereo unspecified),-
O=C(NO)c1cccc(C(=O)N/N=C/c2ccc(O)c3ccccc23)c1,-
CN(C)c1ccc(/C=N/NC(=O)c2ccc(C(=O)NO)cc2)cc1,-
O=c1c(O[C@@H]2OC[C@H](O)[C@H](O)[C@H]2O)c(-c2ccc(O)c(O)c2)oc2cc(O)cc(O)c12,-
C=C1C(=O)[C@@]23CCC4[C@](C)(C(=O)O)CCC[C@@]4(C)[C@@H]2CC[C@@H]1C3 (stereo partly specified),-
O=C(O)CCCCCCC(=O)N/N=C/C1CCCCC1,-
COc1c(-c2ccc(O)cc2)oc2cc(O)cc(O)c2c1=O,-
O=C(NO)c1cccc(C(=O)N/N=C/c2ccc(O)c(O)c2O)c1,63.0
CSc1nc(C)cc(OCC(=O)N2CCCCC2)n1,-
COC(=O)[C@@H](O)[C@H]1[C@@]2(C)C[C@]3(O)C4[C@@H](O[C@]56CC(=O)O[C@@H](c7ccoc7)[C@@]5(C)CCC([C@]46O)[C@]13C)[C@H]2O (stereo partly specified),75.6
O=c1c(OC2OCC(O)C(O)C2O)c(-c2ccc(O)c(O)c2)oc2cc(O)cc(O)c12 (stereo unspecified),59.6
CCCCC/C=C/C=C/C(O)CCCCCCCC(=O)O (stereo unspecified),-
COc1cccc2c1NC1CC(C)CCC1C2(C)C (stereo unspecified),-
c1ccc2c(c1)CCCc1cc(NCCN3CCOCC3)nnc1-2,-
COc1c(O)cc2c(=O)oc3c(OC)c(O[C@@H]4OC[C@@H](O)[C@H](O)[C@H]4O)cc4c(=O)oc1c2c34,-
CC1(C)COC(CCC/C=N/NC(=O)CCCCCC(=O)NO)OC1,-
SMILES,NSD2 block
COc1c2c(cc3oc(CO[C@@H]4O[C@H](CO)[C@@H](O)[C@H](O)[C@H]4O)cc(=O)c13)OC(C(C)(C)O)C2 (stereo partly specified),-
Cc1ccc(S(=O)(=O)c2nc(-c3ccccc3)oc2NCCN2CCOCC2)cc1,-
CC(C)(C)OC(=O)CC[C@@]12N=C(c3ccc(OCCCO)cc3)O[C@@H]1c1ccccc1CN(CCS(=O)(=O)c1ccccc1)C2=O,-
OCC1OC(Oc2cc(O)cc(/C=C/c3ccccc3)c2)C(O)C(O)C1O (stereo unspecified),-
OCc1nnn(-c2ccc(Br)cc2)c1CO,-
O=C(N/N=C/c1cc(Br)cc(Br)c1O)c1ccccn1,-
COc1ccc2c(c1)O[C@H]1c3ccc(O)cc3OC[C@@H]21,-
CC1(O)CC(=O)c2c(ccc3c2C(=O)c2cccc(O)c2C3=O)C1 (stereo unspecified),-
CCc1c(O)cc(OC)c2c1O[C@H](C)CC2=O,-
COC(=O)C1=CO[C@@H](O[C@@H]2O[C@H](CO)[C@@H](O)[C@H](O)[C@H]2O)[C@H]([C@H](C)OC(C)=O)[C@@H]1CC(=O)O,-
O=C(OCc1ccccc1O[C@@H]1O[C@H](CO)[C@@H](O)[C@H](O)[C@H]1O)c1c(O)cccc1O[C@@H]1O[C@H](CO)[C@@H](O)[C@H](O)[C@H]1O,-
COc1ccc2nc(/N=C(/N)NC(=O)N3c4ccccc4Sc4ccccc43)nc(C)c2c1,-
O=C(O)CC(CC(=O)Nc1cc(C(F)(F)F)cc(C(F)(F)F)c1)c1ccc(Cl)cc1Cl (stereo unspecified),-
O=c1c(O[C@@H]2O[C@H](CO)[C@H](O)[C@H](O)[C@H]2O)c(-c2ccc(O)cc2)oc2cc(O)cc(O)c12,-
Oc1ccc2c(c1O)OCC1c3cc4c(cc3OC21)OCO4 (stereo unspecified),-
CC12CCC3c4ccc(O)cc4CC(CCCCCCCCCS(=O)CCCC(F)(F)C(F)(F)F)C3C1CCC2O (stereo unspecified),-
COc1cc(C2c3c(cc(OC)c(O)c3OC)CC(CO)C2COC2OC(CO)C(O)C(O)C2O)cc(OC)c1O (stereo unspecified),75.8
Cn1c(-c2cc(Br)cs2)nc(=O)c2cc(Cl)ccc21,-
O=C(NCC(O)c1ccccc1)c1ccc(S(=O)(=O)N2CCOCC2)cc1 (stereo unspecified),-
O=C(CCCCCCC(=O)Nc1ccccc1O)N/N=C/c1cc(Br)c(O)c(Br)c1,-
O=C(NO)c1cccc(C(=O)N/N=C/c2cccc(O)c2O)c1,-
CCC(C)C(O)C(C)(O)/C=C/C1=CC2=C(Cl)C(=O)C(C)(O)C(OC(C)=O)C2CO1 (stereo unspecified),-
CCOc1cc(OCC)cc(C(=O)N[C@@H](Cc2ccc(-n3cc(COc4ccccc4/C=C(C)/C=C/C(=O)NO)nn3)cc2)C(=O)OC)c1,-
CC(C)CC(=O)c1c(O)cc(O)cc1OC1OC(COC(=O)c2cc(O)c(O)c(O)c2)C(O)C(O)C1O (stereo unspecified),52.2
CC12CC(c3ccoc3)OC(=O)C1CCC1(C)C2C2OC(=O)C1(O)C1OC21 (stereo unspecified),-
SMILES,NSD2 block
O=C(c1cnc2ccccn12)C(F)(F)SCc1c(Cl)cccc1Cl,-
O=C1C(Cl)=C(NCCN2CCOCC2)C(=O)c2ncccc21,90.2
CN(C)CCCN1C(=O)C(=O)C(C(=O)c2cccs2)C1c1ccco1 (stereo unspecified),-
O=c1[nH]nc(SCCS(=O)(=O)c2ccc(F)cc2)n1Cc1ccco1,-
Cc1ccc(/C=N/NC(=O)CCCCCC(=O)NO)o1,-
CCOC(=O)c1c(C)c(C#N)c(/N=C/N(C)C)n1-c1ccc(Cl)cc1Cl,-
Cc1ccc(NC2=CC(=O)c3sc(C)nc3C2=O)cc1,73.7
C=C(C(=O)O)C1C(OC(=O)/C(=C/CO)CO)CC(C)(O)C2CC(OC(C)=O)C(C)=CC12 (stereo unspecified),-
COC1=CC(=O)O[C@@H](CCc2ccccc2)[C@H]1O,-
COc1cc(C(=O)OCC2(O)COC(OCC3OC(Oc4c(OC)cc(CO)cc4OC)C(O)C(O)C3O)C2O)cc(OC)c1O (stereo unspecified),-
